Bioassay records (PubChem)
aSyn 5UTR act – Activators via SNCA 5'UTR binding, MLPCN; AID 1814, 2009; activity score, % (tested at 7.5 µM), hits read low; hit rate 7.1% among 300,000; alpha-synuclein 5'UTR reporter, activators screen; in the data active means activity score below about -60%
* hit, by the source's call. Only a sample is shown.

SMILES	aSyn 5UTR act
Cc1ccc(OCCOc2cccc(Br)c2)c([N+](=O)[O-])n1	-190*
COc1ccc(CNC(=O)Cn2cccc2C(=O)c2ccccc2C)cc1	-101*
Oc1cccc(/C=N/Nc2cccc3cccnc23)c1	-142*
COC(=O)c1sc(NC(=O)/C=C/c2ccccc2Cl)nc1C	-87*
O=C(Cc1nc2ccccc2[nH]1)c1ccc(Cl)cc1	-80*
COCC(C)NC(=O)CCc1nnc(C2(c3ccc(Cl)cc3)CCC2)o1 (stereo not drawn)	-81*
O=c1c(Cl)c(N/N=C/c2ccc(Cl)cc2)cnn1-c1ccccc1	-85*
Cc1noc(C)c1COC(=O)c1ccc(-c2nc3ccccc3s2)s1	-206*
N/C(=N\OC(=O)COc1ccccc1)c1ccccn1	-69*
C#CCn1c(=NC(=O)c2ccc(Br)s2)sc2cccc(OC)c21	-113*
S=c1nc2ccccc2c2nc(-c3ccccc3)[nH]n12	-64*
O=C1CCC(C(=O)N2CCCCO2)CN1CCc1ccccc1 (stereo not drawn)	-89*
CC(/C=C/c1ccccc1)=N\NC(N)=S	-100*
COc1ccc(C/C(=N\O)c2ccc(OC)cc2)cc1	-89*
CC(=O)N1CCN(c2nc3ccc(Br)cc3s2)CC1	-158*
CCOC(=O)C1=C(CSc2nc(-c3ccccc3)ccc2C#N)OC(N)=C(C#N)C1c1ccccc1 (stereo not drawn)	-103*
COc1ccccc1N=Nc1[nH]c2ccc(C)cc2c1O	-169*
Cc1nc2ccc(-c3nc4ccccc4o3)cc2[nH]1	-73*
CN(C)c1ccc(/C=N/NC(=O)c2ccccc2)cc1	-120*
O=C(OCC(F)(F)F)c1cccc(COc2ccc3ccccc3c2)c1	107
CNc1nc(-c2ccc3c(c2)CCN3C(=O)c2cccc(F)c2)cs1	-427*
CCOc1ccc(-c2noc(CCC(=O)O)n2)cc1	60
CCN(CC)C(=N)/C(C#N)=N/Nc1ccccc1	-81*
c1cncc(-c2nc3ccccc3[nH]2)c1	-88*
C/C(=N\OC(=O)c1ccccc1)c1cc(-c2ccc(Cl)cc2)no1	-152*
SMILES	aSyn 5UTR act
CCOc1cc(C2NN=C(c3ccccc3)S2)ccc1OCc1ccccc1Cl (stereo not drawn)	-132*
CC(=O)c1cccc(NC(=S)NC(=O)c2cncc(Br)c2)c1	-109*
CSc1ccccc1OCc1cc(C(=O)N2CCCC2c2nonc2C)no1 (stereo not drawn)	-144*
c1ccc(SCc2nc(-c3ccncc3)no2)cc1	-206*
O=C(Cc1c[nH]c2ccccc12)Nc1nc2ccccc2[nH]1	-101*
COc1ccc(NC(=O)c2ccc([N+](=O)[O-])s2)c([N+](=O)[O-])c1	-92*
Cc1nc2cc(NC(=O)N3CCCCC3)ccc2n1C	-71*
O=C(Nc1cnc2ccccn2c1=O)c1ccc(F)cc1	-92*
COc1cnn(-c2ccc(Br)cc2)c(=O)c1SCc1ccccc1	-71*
COc1ccc2nc(NC(=O)C34CC5CC(CC(NC(C)=O)(C5)C3)C4)sc2c1	-94*
Cc1cc(/C=C(\C#N)C(=O)NCc2ccco2)c(C)n1C1CCCC1	-137*
CCOC(=O)Cn1cnc2c(cnn2-c2ccc(Cl)cc2)c1=O	-65*
C=C1C(=O)O[C@@H]2[C@H]1[C@@H](OC(=O)/C(C)=C/C)C/C(C)=C\C(=O)/C=C(\C)[C@@H]2O	-311*
Cc1ccc(/C=N/NC(=O)c2c[nH]c3ccccc23)s1	-113*
CCOc1cccc2cc(-c3cn4cc(C)ccc4n3)c(=O)oc12	-83*
CC1=CC(=C2C(=O)c3ccccc3C2=O)C=C(C)N1C	-132*
COc1ccc(C(=O)OCc2csc(C)n2)c(O)c1	-180*
COc1ccc(/C=C/c2nc3ccccc3n2Cc2ccccc2OC)cc1	-153*
COc1ccc(CC(=O)Nc2ccc(-c3ccc4nnc(C)n4n3)cc2)cc1OC	-75*
COc1ccccc1NC(=O)c1cc2ccccc2o/c1=N\O	-129*
O=C(CSc1nc(-c2ccccc2)cs1)NCCN1C(=O)CSC1=O	-71*
Cc1occc1C(=O)Nc1cccc2ccccc12	-172*
Cc1ccc(N2C(=O)Nc3cc(Cl)c(Cl)cc3N2O)cc1Cl	-99*
Cn1cccc1C(=O)C(=O)Nc1ccc(F)c(F)c1	-176*
O=C(O)/C=C\C(=O)Nc1ccccc1C#Cc1ccccc1	-87*
SMILES	aSyn 5UTR act
CC(C)(C)c1nnc(NC(=O)Nc2ccc(Cl)cc2)s1	-114*
Cc1cc(C)n(-c2nc(-c3ccccc3)cs2)n1	-89*
COc1ccc(/C=C/C(=O)c2ccc(O)cc2)cc1	-196*
CN=c1scc(-c2ccccc2F)n1/N=C(\C)c1cccnc1	-163*
Cc1ccsc1/C=N/Nc1ncc(Cl)cc1Cl	-71*
CCOc1ccc(N2C(N)=NC(N)=NC2(C)C)cc1	66
N#Cc1nc(-c2ccc(F)cc2)oc1NCCCn1ccnc1	-90*
O=C(Nc1ccc(F)cc1)c1ccccc1	-83*
COCn1c(-c2cccc(Br)c2)nc2ccccc21	-63*
Cc1ccoc1C(=O)Nc1cccc2ccccc12	-92*
